Assay outcomes: PubChem, National Center for Advancing Translational Sciences (NCATS)
The entries come from a sample that favours hits as a whole.
KDM5B inhibitor: inhibitors of human KDM5B histone demethylase. Q9UGL1. KDM5B demethylase, FDH-coupled NADH fluorescence (FDH is formaldehyde dehydrogenase). Potency, µM (top dose mostly 57.7 µM), actives largely listed as inhibitors. 220,000 compounds, 2.6% hits; active = well fitted inhibition curve with a large enough effect; note: nearly all actives have a fitted effect of over 70% in size
Target sequence (Q9UGL1 whole entry, looked up): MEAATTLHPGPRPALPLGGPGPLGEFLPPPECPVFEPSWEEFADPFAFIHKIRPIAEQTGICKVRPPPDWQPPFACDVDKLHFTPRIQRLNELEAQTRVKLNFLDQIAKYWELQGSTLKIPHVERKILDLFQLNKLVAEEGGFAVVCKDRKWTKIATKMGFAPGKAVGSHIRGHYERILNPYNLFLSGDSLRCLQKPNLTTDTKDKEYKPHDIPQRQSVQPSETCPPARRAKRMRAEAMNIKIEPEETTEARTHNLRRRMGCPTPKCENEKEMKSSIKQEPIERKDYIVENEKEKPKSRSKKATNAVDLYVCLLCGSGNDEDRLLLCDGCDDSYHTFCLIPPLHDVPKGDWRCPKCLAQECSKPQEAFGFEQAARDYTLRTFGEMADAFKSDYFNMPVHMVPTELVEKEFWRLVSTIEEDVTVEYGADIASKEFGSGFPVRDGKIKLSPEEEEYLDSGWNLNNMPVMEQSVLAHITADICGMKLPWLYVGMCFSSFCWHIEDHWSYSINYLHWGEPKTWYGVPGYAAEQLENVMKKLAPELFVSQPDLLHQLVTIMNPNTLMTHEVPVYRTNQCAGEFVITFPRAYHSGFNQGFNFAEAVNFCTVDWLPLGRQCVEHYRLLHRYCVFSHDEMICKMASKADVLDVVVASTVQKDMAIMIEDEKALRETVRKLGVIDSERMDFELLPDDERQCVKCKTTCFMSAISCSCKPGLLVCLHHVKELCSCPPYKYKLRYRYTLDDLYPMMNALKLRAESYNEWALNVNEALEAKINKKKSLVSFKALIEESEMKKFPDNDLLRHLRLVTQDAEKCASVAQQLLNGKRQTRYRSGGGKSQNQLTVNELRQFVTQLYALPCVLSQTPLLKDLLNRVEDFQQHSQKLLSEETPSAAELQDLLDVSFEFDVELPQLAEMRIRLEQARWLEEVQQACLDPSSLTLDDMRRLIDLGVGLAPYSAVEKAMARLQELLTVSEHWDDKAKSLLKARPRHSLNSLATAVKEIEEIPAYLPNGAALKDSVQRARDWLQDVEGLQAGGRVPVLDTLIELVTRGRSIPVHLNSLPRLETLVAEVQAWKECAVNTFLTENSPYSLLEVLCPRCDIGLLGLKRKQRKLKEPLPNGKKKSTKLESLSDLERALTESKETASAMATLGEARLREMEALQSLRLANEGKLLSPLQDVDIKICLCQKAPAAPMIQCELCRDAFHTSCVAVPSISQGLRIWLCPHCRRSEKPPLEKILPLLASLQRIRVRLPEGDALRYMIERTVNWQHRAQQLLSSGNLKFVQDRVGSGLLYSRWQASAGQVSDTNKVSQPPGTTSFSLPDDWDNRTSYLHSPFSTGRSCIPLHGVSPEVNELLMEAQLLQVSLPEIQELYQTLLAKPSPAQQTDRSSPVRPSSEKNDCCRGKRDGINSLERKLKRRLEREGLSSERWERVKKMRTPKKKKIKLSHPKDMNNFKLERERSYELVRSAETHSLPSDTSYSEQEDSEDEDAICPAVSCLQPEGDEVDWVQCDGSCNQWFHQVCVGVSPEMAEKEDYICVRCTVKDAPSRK
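Compound dilutions met 200 nM (final) KDM5BΔAP for 10 min at room temperature before substrate addition. The substrate mix held 12.5 µM H3K4me3 with cofactors 25 µM α-ketoglutarate and 50 µM Fe²⁺. NADH signal gain over 30 min defined activity.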
Hits are given with their value; - = inactive.

SMILES | KDM5B inhibitor
CC(C)Cc1noc(CN(C)C(=O)CC2C(=O)NCCN2CC(C)C)n1 (stereo not given) | -
O=C(NC1CCCN(c2cc(-c3ccccc3)[nH]n2)C1)c1ccc(Br)cc1 (stereo not given) | -
CCCNc1c(NC(=O)c2ccc(OCC)c(OCC)c2)c(=O)oc2ccccc12 | -
CC1(COc2ccccc2)COc2ccc(C(=O)NCc3cccc(F)c3)cc2N1 (stereo not given) | 32µM
CCCc1noc(-c2ccn3c(CNC(=O)c4cc(F)ccc4F)nnc3c2)n1 | 32µM
COc1ccccc1CCNC(=O)C1CC(=O)N(c2n[nH]c3cccc(F)c23)C1 (stereo not given) | 22µM
CCOc1cc(/C=C/C(=O)c2ccc(Cl)cc2)ccc1O | -
O=C(NC1CCN(c2nc3ncccc3o2)CC1)c1cccc(Cl)c1 | 28.2µM
Cc1ccc(NC(=O)c2cc(=O)c3ccccc3o2)cc1C | -
COc1ccccc1C(=O)NCc1nnc2ccc(-c3ccc(C)cc3)nn12 | 13µM
Nc1nc(Cl)ccc1[N+](=O)[O-] | -
COc1cc(F)ccc1-c1cc2c(ccn2Cc2ccncc2)c(N2CCOCC2)n1 | 35µM
CCN(CC)c1ccc(/C=N/c2sc(C)c(C)c2C#N)cc1 | -
NCc1cccc(-c2ccc3c(c2)C(=O)N2CC[C@H](NC(=O)NC4CCCCC4)[C@H]2C(=O)N3)c1 | -
c1ccc(Nc2cccc(Nc3nc(CN4CCOCC4)nc4sc5c(c34)CCC5)c2)cc1 | -
Cc1ccc(-c2nc(S(=O)(=O)c3ccc(F)cc3)c(N(C)C)o2)cc1 | -
CC[N+](C)(CC#CC(O)(c1ccccc1)C1CCCC1)C(C)C (stereo not given) | -
CCc1noc(-c2ccn3c(CNC(=O)c4ccc(F)cc4)nnc3c2)n1 | 12.6µM
CC1=C[C@@H](CNS(=O)(=O)c2cccc(F)c2)[C@H](C(C)C)C[C@H]1CC(=O)O | -
O=C(COc1c(CO)cc(F)cc1CO)Nc1ccc(Cl)cc1F | -
O=C1COCC2(CN1Cc1cccc(OC(F)(F)F)c1)CN(C(=O)Cc1cccnc1)C2 | -
CN(C)C[C@@H]1CN(c2ccncn2)C[C@H]1NC(=O)NC1CCCCC1 | -
COC1CCC12CCN(C(=O)c1ccco1)CC2 (stereo not given) | -
CCn1c(CO)nnc1C1CC(NC(=O)c2scc3c2CCCC3)C1 (stereo not given) | -
CN(C)c1cccc(C(=O)NC2CCN(c3cc(-c4ccccc4)[nH]n3)CC2)c1 | 20µM
SMILES | KDM5B inhibitor
CC(C)(C(=O)NC1CCCCCC1)c1ccccc1 | -
COCCCNc1ccnc(-c2nnc(C)n2-c2ccccc2)c1 | -
COc1cccc(C(=O)N[C@@H]2CN(c3ccccn3)C[C@H]2CN(C)C)c1OC | 28.2µM
O=C1Nc2ccc(-c3ccccc3F)cc2C(=O)N2CCN(C(=O)c3ccccc3)C[C@H]12 | 40µM
Cc1noc(C)c1-c1cc2c(cc(C)n2CCN(C)C)c(-c2ccccc2O)n1 | 32µM
N#Cc1cc(Br)ccc1OCc1ccccc1Cl | -
O=C(NCCN1CCOCC1)c1cccc(Br)c1 | -
O=C(Nc1cccnc1)c1nc2c(o1)CCN(Cc1ccc(F)cc1F)CC2 | -
CNC(=O)CCn1ncc2cc(OCc3ccccc3-c3c(C)noc3C)ccc21 | -
COc1ccccc1C1CC(=O)Nc2nc(-c3ccccc3)[nH]c(=O)c21 (stereo not given) | -
CCOC(=O)C(NC(=O)Cc1coc2c(C)c(C)ccc12)C(=O)OCC | -
O=C(COc1ccc(Cl)cc1)NCCc1csc(-c2ccncc2)n1 | -
CC(O)CNS(=O)(=O)c1cc(C(=O)O)ccc1Br (stereo not given) | -
O=C(Nc1ccc(-c2ccc(Cl)cc2)cc1)c1ccncc1 | -
O=C(Nc1ccc(Oc2ccccc2)cc1)N[C@H]1CO[C@H]2[C@@H]1OC[C@@H]2Nc1nccc(-c2ccc(-c3ccccc3)cc2)n1 | -
Cc1cccc(-n2ncc(C(=O)N3CCOCC3)c2C2CCN(C(=O)OC(C)(C)C)CC2)c1 | -
COc1cccc(Nc2ncc3c(n2)C(C)(C(=O)NC2CCOCC2)CC3)c1 (stereo not given) | -
O=C(N[C@H]1CCN2C(=O)c3cc(-c4ccccc4F)ccc3NC(=O)[C@H]12)C1CCCC1 | -
COCCC(=O)N1CCc2c(n(Cc3ccc(OC)cc3)n(Cc3ccccc3)c2=O)C1 | -
Cn1c(C(=O)N2CCc3c(n(CCOc4ccccc4)n(-c4ccccc4)c3=O)C2)cc2ccccc21 | -
CCc1noc(-c2ccn3c(CNC(=O)c4cc(F)cc(F)c4)nnc3c2)n1 | 25µM
CC1(C(=O)NC2CC2)CCCc2cnc(Nc3ccccc3)nc21 (stereo not given) | -
O=C1N[C@H](CC(=O)N2CCN(c3ccc(C(F)(F)F)cn3)CC2)C(=O)Nc2ccccc21 | 22µM
Cc1ccccc1CN1CCC(n2nccc2NC(=O)c2cccnc2)CC1 | -
CCOC(=O)C1CCN(c2nc3ccccc3n3c(=O)n(CC(=O)Nc4ccc(C#N)cc4)nc23)CC1 | -
SMILES | KDM5B inhibitor
COC[C@H]1CCCN1Cc1cn(-c2ccccc2C)nc1-c1ccc(OC)c(F)c1 | -
COc1ccccc1N1CCN([C@@H]2[C@H](O)[C@H](CO)O[C@@H]2CNC2CCCCC2)CC1 | -
CCOC(=O)c1ccccc1NC(=O)/C(C#N)=C\c1cc(OC)ccc1O | -
CC(C)(C)C(=O)NCCCC(=O)NCc1ccco1 | -
Cc1nc(-c2ccc(F)cc2)sc1C(=O)NC1C=CS(=O)(=O)C1 (stereo not given) | -
O=C(N[C@H]1CCN2C(=O)c3cc(-c4ccc(Cl)cc4)ccc3NC(=O)[C@@H]2C1)c1ccncc1 | -
O=C(NCc1ccncc1)c1cc(-c2cccnc2)nc2ccccc12 | -
N#Cc1cccc(NC(=O)N2C[C@@H]3C[C@H](C2)c2ccc(-c4ccc(OC(F)(F)F)cc4)c(=O)n2C3)c1 | -
COc1ccc2c(C)c(CCC(=O)Nc3ccccc3N3CCCC3)c(=O)oc2c1 | -
Cc1cccc(-n2nc(-c3c(C)nc4scc(CC(=O)NCCC(C)C)n4c3=O)cc2C)c1 | 25µM
CCN(CC)CCCC(C)NC(=O)Nc1ccc(Cl)cc1 (stereo not given) | -
Cc1cn2nnc(C(=O)N3CCC(C(=O)Nc4ccc(F)c(Cl)c4)CC3)c2c(=O)[nH]1 | -
Cc1cc(C[C@@H]2COC[C@@H]2NC(=O)CCCn2cncn2)on1 | -
CCc1ccc(-c2noc(CSc3nc4cc5c(cc4c(=O)n3Cc3ccco3)OCO5)n2)cc1 | -
CCOc1ccc2c(=O)c(Oc3cccc(OC)c3)coc2c1 | -
CCCc1noc(-c2ccn3c(CNC(=O)c4ccccc4Cl)nnc3c2)n1 | -
COc1ccc(Cl)cc1C(=O)NCCc1noc(C)n1 | -
CCCNC(=O)N1CCN2C(=O)c3cc(-c4cccc(C(F)(F)F)c4)ccc3NC(=O)[C@@H]2C1 | 32µM
CNc1nccnc1-c1cccc(CN2CCOCC2)c1 | -
CC(OC(=O)c1nn(C)c(=O)c2ccccc12)C(N)=O (stereo not given) | -
Cc1nc2nc(N)nn2c(C)c1CC(=O)NC(C)C1CC1 (stereo not given) | -
Cn1c(=O)[nH]c(=O)c2c1nc(N1CCOCC1)n2Cc1cccc(Br)c1 | -
CC(Sc1ncccn1)C(=O)O (stereo not given) | -
O=C(O)/C(=C/c1ccccc1)c1cccs1 | -
Cc1ccc(C(C)NC(=O)C2CCCO2)cc1 (stereo not given) | -
CC(C)NC[C@H]1O[C@@H](CO)[C@@H](O)[C@H]1N1CCN(c2ccccn2)CC1 | 25µM
O=C(Cc1cccs1)N1CCCN(CCc2ccccc2)c2ccccc21 | 22µM
COc1ccc(C(=O)N[C@@H]2CN(Cc3ccccn3)C[C@H]2CN(C)C)cc1F | -
Cc1ccc(NC(=O)C(C)N2CCc3ccccc3C2)cc1 (stereo not given) | -
